PostGolgi ctrl – growth of the yeast control strain, post-Golgi counter-screen | efflux-deficient yeast background strain, growth absorbance A615, 16 h | inhibition, % at 10 µM | hit rate 5% among 98,000
CYP2C9 inhib – inhibitors of human CYP2C9; CYP2C9 Supersomes, luciferin-H conversion, luminescence; hit rate 20% among 96,000; AID 777; inhibition, % at 5 µM;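 active means blocking of liver enzyme CYP2C9 beyond about 50% at 5 µM, limit read from the data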
Target sequence (P11712 whole entry, looked up): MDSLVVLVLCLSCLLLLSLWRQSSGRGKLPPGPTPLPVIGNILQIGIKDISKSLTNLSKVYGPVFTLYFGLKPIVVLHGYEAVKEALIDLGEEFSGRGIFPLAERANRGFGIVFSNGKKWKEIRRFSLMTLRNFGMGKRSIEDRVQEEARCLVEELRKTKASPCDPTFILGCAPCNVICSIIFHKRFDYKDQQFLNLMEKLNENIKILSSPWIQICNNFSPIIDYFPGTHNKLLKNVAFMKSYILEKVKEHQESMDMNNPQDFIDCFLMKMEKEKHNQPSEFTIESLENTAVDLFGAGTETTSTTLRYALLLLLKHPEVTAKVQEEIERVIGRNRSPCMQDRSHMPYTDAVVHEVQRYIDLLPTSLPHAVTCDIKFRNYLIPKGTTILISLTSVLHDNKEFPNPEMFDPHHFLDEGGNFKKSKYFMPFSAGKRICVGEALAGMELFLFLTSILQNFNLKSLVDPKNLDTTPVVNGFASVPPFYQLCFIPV
CYP2C9 activ – CYP2C9 (human) activation; recombinant CYP2C9, luciferin-H conversion, luminescence; active compounds read high; factor 1 = untreated enzyme, 0 = blocked; activation factor at 5 µM; hit rate 1.4% among 96,000;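 active means activation factor of 2 or more for CYP2C9 at a 5 µM dose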;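 further: 0 = sulfaphenazole-blocked wells and 1 = vehicle-only wells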
CYP2C19 inhib – blocks human cytochrome P450 2C19; hit rate 21% among 96,000; inhibition, % at 5 µM; CYP2C19 Supersomes, luciferin-H EGE luminescence, 30 min; P33261;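 active means CYP2C19 inhibition above a set limit at 5 µM in the primary screen, cut at about 50% in these data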;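 further: plate controls were negative control wells for no effect and 2.5 mM tranylcypromine positive control for full effect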
PostGolgi yeast – growth inhibition of a yeast mutant, post-Golgi transport screen | inhibition, % at 10 µM | hit rate 0.9% among 98,000 | post-Golgi transport phenotypic cell assay;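 further: yeast cells grown in 1536-well plates; yeast grown about 18 h at 30C before absorbance read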
CYP2C19 activ – increases human CYP2C19 enzyme activity | recombinant CYP2C19, luciferin-H EGE luminescence; active compounds read high; 0 = fully inhibited enzyme, 1 = untreated enzyme | activation factor at 5 µM | P33261 | 96,000 tested, under 10 active;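 active means activation factor of at least 2 at 5 µM in the primary screen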;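 further: 0 = wells with 2.5 mM tranylcypromine and 1 = vehicle-only wells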
Active calls of the source: *; . = not tested or not shown. This is a sample that favours compounds with a hit; in the whole collection about 32% have one here. Unless noted, no stated cut-off is given here; in the data, active means inhibition above about 30%; inactive means the rest.

SMILES	PostGolgi ctrl	CYP2C9 inhib	CYP2C9 activ	CYP2C19 inhib	PostGolgi yeast	CYP2C19 activ
COc1cc(CNc2ccc(N3CCOCC3)c(C(=O)O)c2)ccc1OCC(N)=O	5.0	-10.6	1.1	-13.1	-1.0	1.1
CCc1ccc2c(Cl)c(C(=O)N/N=C/c3c[nH]c4ccccc34)sc2c1	41.8*	47.1	0.5	41.2	0.8	0.6
O=C(CSc1n[nH]c(-c2ccncc2)n1)NC1CCS(=O)(=O)C1 (centres undefined)	0.3	72.2*	0.3	13.1	-11.9	0.9
COc1ccc(C)cc1N(CC(=O)O)S(=O)(=O)c1ccc(C)cc1	0.3	0.6	1	7.7	-1.0	0.9
FC(F)(F)c1cnc(Sc2nc3nccc(-c4ccc(Cl)cc4)n3n2)c(Cl)c1	39.2*	36.0	0.6	16.8	-5.6	0.8
O=C(Cn1c(CN2CCCCC2)nc2ccccc2c1=O)NCc1ccco1	2.2	75.0*	0.3	54.7*	-3.8	0.5
O=C(CSc1n[nH]c(-c2ccco2)n1)N1c2ccccc2Sc2ccccc21	15.1	51.6*	0.5	48.1	2.2	0.5
CN=C1SC(CC(=O)Nc2cc(Cl)ccc2Cl)C(=O)N1C (centres undefined)	-3.4	5.8	0.9	59.8*	3.4	0.4
CCOc1c2ccc(C(=O)NCCCCc3ccccc3)cc2nn1CC	0.7	30.9	0.7	29.0	-17.3	0.7
CCOc1cc(CN2CCN(C(=O)c3ccco3)CC2)ccc1OC	2.1	-14.0	1.1	2.8	1.8	1
O=C(COc1ncnc2ccccc12)c1ccc2c(c1)OCCO2	-13.9	0.2	1	-10.9	21.5	1.1
O=C(C1CC(c2ccc(F)cc2)=NO1)N1CCCCC1 (centres undefined)	-2.7	.	.	.	-3.4	.
Cc1ccc(N=Cc2c(O)n(-c3ccc4c(c3)OCO4)c(=O)c3ccccc23)cc1	5.9	24.4	0.8	-3.8	30.3*	1
COC(=O)c1cc(NC(=O)c2ccc(Cn3cc(Cl)cn3)o2)cc(C(=O)OC)c1	5.7	89.4*	0.1	77.2*	-5.8	0.2
Cn1c(Cc2cccs2)n[nH]c1=S	-4.9	-6.6	1.1	3.7	-3.8	1
CCCCNC(=O)C1COc2ccccc2O1 (centres undefined)	15.2	7.7	0.9	56.3*	-2.5	0.4
N#C/C(=C\c1c(N2CCOCC2)nc2ccccn2c1=O)S(=O)(=O)c1ccccc1	3.5	32.2	0.7	15.0	-0.8	0.8
O=C(Nc1ccc(F)cc1F)c1ccco1	16.3	5.5	0.9	-5.6	1.9	1.1
O=C(CCNS(=O)(=O)c1cccc2nonc12)NCc1cccs1	-5.6	-100.7	2*	16.3	21.3	0.8
Cc1cccc(Oc2ncnc3oc(-c4ccccc4)cc23)c1C	10.3	54.0*	0.5	28.0	-7.3	0.7
Cc1cc(F)ccc1S(=O)(=O)Nc1ccccc1C(=O)Nc1ccc2[nH]c(=O)[nH]c2c1	0.6	80.7*	0.2	9.0	-11.3	0.9
Cc1ccc(CNC(=O)c2ccc(CN3CCOCC3)cc2)cc1	16.3	0.8	1	-15.0	-7.4	1.1
Cc1nc(-c2cccc(NS(=O)(=O)c3ccc4ccccc4c3)c2)cs1	39.0*	-59.3	1.6	32.3	8.4	0.7
CCOC(=O)N1CCC(NC(=O)c2sc(-n3cccc3)nc2C)CC1	-9.1	-68.8	1.7	0.3	-2.0	1
Cc1ccc(-c2nnc3sc(-c4ccncc4)nn23)cc1	15.9	4.0	1	33.2	4.8	0.7
SMILES	PostGolgi ctrl	CYP2C9 inhib	CYP2C9 activ	CYP2C19 inhib	PostGolgi yeast	CYP2C19 activ
CCOC(=O)C1CCCN(C(=O)c2cn(CC)c3ccc(S(=O)(=O)N4CCCC4)cc3c2=O)C1 (centres undefined)	14.3	11.0	0.9	4.6	-3.9	1
Cc1onc(-c2ccccc2Cl)c1C(=O)N1CCN(C/C=C/c2ccccc2)CC1	16.2	-2.6	1	5.2	-2.0	0.9
Cc1cccn2c(=O)c3cc(C#N)c(=O)n(Cc4cccnc4)c3nc12	.	-1.5	1	-12.3	.	1.1
O=C(OCc1nnc(-c2ccccc2)o1)c1cc(=O)c2ccccc2o1	2.5	-5.3	1.1	0.3	6.4	1
O=C(c1ccc(Br)cc1)C1CCc2occc2C1=O (centres undefined)	1.2	65.8*	0.3	97.1*	1.8	0
O=C(Cc1c(O)c2ccccc2[nH]c1=O)NC1CCCCCC1	-0.1	-18.2	1.2	-11.4	8.3	1.1
CCOC(=O)c1c(NC(=O)CSc2nnnn2C)sc(C)c1C	10.6	27.6	0.7	25.2	-1.4	0.7
Cc1cccc2cc(CN(Cc3ccco3)S(=O)(=O)c3ccc4c(c3)OCCO4)c(=O)[nH]c12	24.5	56.0*	0.4	76.6*	-0.2	0.2
CCCc1nnc(NC(=O)CCC(=O)Nc2ccc(F)cc2)s1	8.3	27.9	0.7	13.8	3.7	0.9
O=C(COC(=O)Cc1ccc2c(c1)OCCO2)Nc1ccc(S(=O)(=O)N2CCCC2)cc1	3.7	24.7	0.8	-17.3	2.0	1.2
O=C(CCCn1c(=O)c2ccccc2n(Cc2ccccc2)c1=O)NCc1ccco1	11.7	32.7	0.7	90.1*	0.0	0.1
CCN(CC)CCCNC(=O)c1cc2c(-c3ccc(Cl)cc3)nn(C)c2s1	3.5	20.6	0.8	10.7	-0.4	0.9
O=C(C1CCC(C(=O)N2CCCCC2)CC1)N1CCCCC1 (centres undefined)	6.4	-16.6	1.2	9.1	1.4	0.9
Cc1ccc(Nc2nc(N)nc(CN3CCN(c4ccccc4)CC3)n2)cc1Cl	30.3*	60.3*	0.4	20.2	15.9	0.8
COc1ccc(CCNc2nc(-c3cccnc3)cs2)cc1OC	-3.5	9.5	0.9	83.5*	19.0	0.2
Cn1c(=O)c2c(nc(SCCN3CCCCC3)n2Cc2ccccc2)n(C)c1=O	1.8	-2.7	1	-4.2	16.8	1
CN(C)CCn1c(=O)n(Cc2ccco2)c(=O)c2c3c(sc21)CCCCC3	-2.0	16.0	0.8	6.5	2.3	0.9
O=C(COc1ccc(S(=O)(=O)N2CCCC2)cc1)NCCC1=CCCCC1	7.1	85.8*	0.1	42.8	6.2	0.6
COc1ccc(OC)c(S(=O)(=O)N2CCC(C(=O)N3CCc4ccccc4C3)CC2)c1	13.4	-8.4	1.1	78.0*	3.3	0.2
N#CC1=C(N)N2C(=C(C#N)C1c1ccccc1)Sc1ccccc12 (centres undefined)	-2.5	-5.7	1.1	3.1	16.4	1
CCCC(=O)NC(c1ccc(OC)c(OC)c1)c1c(O)ccc2ccccc12 (centres undefined)	27.4	70.9*	0.3	74.0*	-0.7	0.3
O=C(NCCCN1CCCC1)c1ccc(CSCc2cccc(Cl)c2)o1	12.9	0.8	1	10.5	0.3	0.9
O=C(CSc1nc(-c2ccccc2Cl)ns1)NCc1ccco1	17.8	62.6*	0.4	36.4	-5.2	0.6
O=C(N/N=C\c1cc(Br)cs1)C1COc2ccccc2O1 (centres undefined)	37.4*	13.0	0.9	10.4	7.4	0.9
O=[N+]([O-])c1nn(-c2ccc3c(c2)OCCO3)n(O)c1=Nc1ccc(Cl)cc1	57.2*	5.7	0.9	20.8	39.5*	0.8
COCCNC(=O)CSc1nc(-c2ccccc2)c(-c2ccccc2)o1	18.7	70.7*	0.3	81.6*	-9.3	0.2
Cc1ccc(NC(=O)CC2SC3=NCCCN3C2=O)c(C)c1 (centres undefined)	7.7	-18.6	1.2	-0.6	-3.4	1

Screens as filed in PubChem.
